Source: PubChem BioAssay (NCATS)
Records with an inconclusive call do not appear. Activity calls are given as the source filed them. Calls follow the shape of the dose curve; as a rule, active = well fitted cell-killing curve with a large enough effect; inconclusive = small, poorly fitted or top-dose-only effect, or effect the other way; inactive = flat fitted curve, though single readings scatter.

Tests used:
Assay in all cases: Primary qHTS to identify gynecologic anti-cancer compounds using libraries of approved drugs and bioactive compounds (AID 1345084); also: nearly all actives have a fitted effect of over 55% in size
CAOV3 = settings: Gynecologic cancer cell panel viability, ATPlite luminescence, 48 h; series mostly up to 57.5 µM
How it was run: (§1)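 Cells, 1,000 per well, were allowed to settle for 16 h at 37 C before compound addition. Five concentrations were tested for 48 h, and viability was read by ATPlite luminescence after 15 min at room temperature.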

CASKI = settings: Gynecologic cancer cell panel viability, ATPlite luminescence, 48 h; series mostly up to 57.5 µM
How it was run: as §1

Es-2 = settings: Gynecologic cancer cell panel viability, ATPlite luminescence, 48 h; series mostly up to 57.5 µM
How it was run: as §1

HeLa = settings: Gynecologic cancer cell panel viability, ATPlite luminescence, 48 h; series mostly up to 57.5 µM
How it was run: as §1

Hek293T = settings: Gynecologic cancer cell panel viability, ATPlite luminescence, 48 h, control line for the selectivity index; series mostly up to 57.5 µM
How it was run: as §1

JEG-3 = settings: Gynecologic cancer cell panel viability, ATPlite luminescence, 48 h; series mostly up to 57.5 µM
How it was run: as §1

OV90 = settings: Gynecologic cancer cell panel viability, ATPlite luminescence, 48 h; series mostly up to 57.5 µM
How it was run: as §1

PA-1 = settings: Gynecologic cancer cell panel viability, ATPlite luminescence, 48 h; series mostly up to 57.5 µM
How it was run: as §1

SKOV3 = settings: Gynecologic cancer cell panel viability, ATPlite luminescence, 48 h; series mostly up to 57.5 µM
How it was run: as §1

Tov-21-G = settings: Gynecologic cancer cell panel viability, ATPlite luminescence, 48 h; series mostly up to 57.5 µM
How it was run: as §1

Tov112D = settings: Gynecologic cancer cell panel viability, ATPlite luminescence, 48 h; series mostly up to 57.5 µM
How it was run: as §1
% is scaled to controls: 0 for no effect and ±100 for the full control effect.

CCOc1nc2cccc(C(=O)O)c2n1Cc1ccc(-c2ccccc2-c2noc(=O)[nH]2)cc1
inactive: Potency (CAOV3) | Potency (CASKI) | Potency (Es-2) | Potency (HeLa) | Potency (Hek293T) | Potency (JEG-3) | Potency (OV90) | Potency (PA-1) | Potency (SKOV3) | Potency (Tov-21-G) | Potency (Tov112D)

C/C=C/C=C/C(CC(=O)O)Nc1ccc(C=O)cc1 (configuration not stated)
inactive: Potency (CAOV3) | Potency (CASKI) | Potency (Es-2) | Potency (HeLa) | Potency (Hek293T) | Potency (JEG-3) | Potency (OV90) | Potency (PA-1) | Potency (SKOV3) | Potency (Tov-21-G) | Potency (Tov112D)

C[C@H]1CC[C@@]2(OC1)O[C@H]1CC3C4CC=C5C[C@H](O)C[C@@H](O[C@@H]6O[C@@H](C)[C@H](O)[C@@H](O)[C@H]6O[C@@H]6O[C@@H](C)[C@H](O)[C@@H](O)[C@H]6O)[C@]5(C)C4CC[C@]3(C)[C@H]1[C@@H]2C (some centres not stated)
inactive: Potency (CAOV3) | Potency (CASKI) | Potency (Es-2) | Potency (HeLa) | Potency (Hek293T) | Potency (JEG-3) | Potency (OV90) | Potency (PA-1) | Potency (SKOV3) | Potency (Tov-21-G) | Potency (Tov112D)

CC1(CO)CC[C@]2(C(=O)O[C@@H]3O[C@H](CO)[C@@H](O)[C@H](O)[C@H]3O)CC[C@]3(C)C(=CCC4[C@@]5(C)C[C@H](O)[C@H](O[C@@H]6OC[C@@H](O)[C@H](O)[C@H]6O)[C@@](C)(CO)C5CC[C@]43C)C2C1 (some centres not stated)
inactive: activity change, negative = cytotoxicity (CAOV3) -5.98% [at 11.6 µM] | activity change, negative = cytotoxicity (CASKI) 3.16% [at 11.6 µM] | activity change, negative = cytotoxicity (Es-2) -0.538% [at 11.6 µM] | activity change, negative = cytotoxicity (HeLa) 1.08% [at 11.6 µM] | activity change, negative = cytotoxicity (Hek293T) 6.32% [at 11.6 µM] | activity change, negative = cytotoxicity (JEG-3) 16.2% [at 11.6 µM] | activity change, negative = cytotoxicity (OV90) 9.02% [at 11.6 µM] | activity change, negative = cytotoxicity (PA-1) -3.32% [at 11.6 µM] | activity change, negative = cytotoxicity (SKOV3) 2.79% [at 11.6 µM] | activity change, negative = cytotoxicity (Tov-21-G) 4.01% [at 11.6 µM] | activity change, negative = cytotoxicity (Tov112D) -0.665% [at 11.6 µM]

CC(=O)C1CCC2(C)C3=C(CCC12C)C1(C)CCC(=O)C(C)(C)C1CC3 (configuration not stated)
inactive: Potency (CAOV3) | Potency (CASKI) | Potency (Es-2) | Potency (HeLa) | Potency (Hek293T) | Potency (JEG-3) | Potency (OV90) | Potency (PA-1) | Potency (SKOV3) | Potency (Tov-21-G) | Potency (Tov112D)

CC(C)=CCc1ccc(Oc2c(O)cc(C)cc2CO)c(C(=O)O)c1O
inactive: Potency (CAOV3) | Potency (CASKI) | Potency (Es-2) | Potency (HeLa) | Potency (Hek293T) | Potency (JEG-3) | Potency (OV90) | Potency (PA-1) | Potency (SKOV3) | Potency (Tov-21-G) | Potency (Tov112D)

C=C1C2(CCC(=O)OC2(C)C)CC(OC(=O)/C(C)=C/C)C2(C)C13OC14C(=O)OC(C)(C(=O)C12C(=O)OC4C)C3OC(C)=O (configuration not stated)
inactive: Potency (CAOV3) | Potency (CASKI) | Potency (Es-2) | Potency (HeLa) | Potency (Hek293T) | Potency (JEG-3) | Potency (OV90) | Potency (PA-1) | Potency (SKOV3) | Potency (Tov-21-G) | Potency (Tov112D)
